The record followed here is paper PMC11006913.

Holding throughout (test): PBM; 200 nM protein, PBS
Holding throughout (conditions): dsDNA, one strand shown

Assay [1] has as its target HOXB9 (Homo sapiens, UniProt P17482 171-250, T197M).
Assay [2] deals with HOXB9 (Homo sapiens, UniProt P17482 171-250).
The target in assay [3] is HOXB9 (Homo sapiens, UniProt P17482 171-250, R186Q).
Assay [4] addresses VAX1 (Homo sapiens, UniProt Q5SQQ9 86-172).
For assay [5], the target named is VAX1 (Homo sapiens, UniProt Q5SQQ9 86-172, T142I).
The target of assay [6] is VAX1 (Homo sapiens, UniProt Q5SQQ9 86-172, K157R).
For assay [7], the target named is ALX1 (Homo sapiens, UniProt Q15699 118-204, L144V).
In assay [8] the target is ALX1 (Homo sapiens, UniProt Q15699 118-204, L144R).
Assay [9] concerns the target ALX1 (Homo sapiens, UniProt Q15699 118-204).
Another assay deals with PITX2 (Homo sapiens, UniProt Q99697 72-157).
In a further assay the target is T1, NKX2-6 (Homo sapiens, UniProt A6NCS4 118-204, R150C).
T1 sequence: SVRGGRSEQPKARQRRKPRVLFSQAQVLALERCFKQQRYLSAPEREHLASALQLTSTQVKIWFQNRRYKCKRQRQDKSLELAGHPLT

The target in assay [10] is HOXA2 (Homo sapiens, UniProt O43364 129-215, R185T).
The target in assay [11] is HOXA2 (Homo sapiens, UniProt O43364 129-215, R185K).
The target in assay [12] is HOXA2 (Homo sapiens, UniProt O43364 129-215, Y150S).
Assay [13] addresses HOXA2 (Homo sapiens, UniProt O43364 129-215).
The target in assay [14] is MSX2 (Homo sapiens, UniProt P35548 130-214, R199I).
For assay [15], the target named is MSX2 (Homo sapiens, UniProt P35548 130-214).
Assay [16] concerns the target MSX2 (Homo sapiens, UniProt P35548 130-214, F161Y).

Sequence of HOXB9 (Homo sapiens, UniProt P17482 171-250) (P17482 171-250): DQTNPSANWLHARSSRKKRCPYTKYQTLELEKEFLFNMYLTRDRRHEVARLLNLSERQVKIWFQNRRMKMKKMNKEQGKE
Sequence of HOXB9 (Homo sapiens, UniProt P17482 171-250, R186Q) (P17482 171-250 R186Q): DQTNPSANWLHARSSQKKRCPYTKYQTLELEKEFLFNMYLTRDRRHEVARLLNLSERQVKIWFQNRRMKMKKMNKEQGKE
Sequence of HOXB9 (Homo sapiens, UniProt P17482 171-250, T197M) (P17482 171-250 T197M): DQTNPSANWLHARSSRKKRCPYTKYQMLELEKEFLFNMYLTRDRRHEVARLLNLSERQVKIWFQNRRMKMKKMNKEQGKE
Sequence of VAX1 (Homo sapiens, UniProt Q5SQQ9 86-172, T142I) (Q5SQQ9 86-172 T142I): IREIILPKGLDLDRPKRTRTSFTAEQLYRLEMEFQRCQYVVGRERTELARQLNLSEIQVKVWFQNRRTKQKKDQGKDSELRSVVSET
Sequence of VAX1 (Homo sapiens, UniProt Q5SQQ9 86-172) (Q5SQQ9 86-172): as the sequence (Q5SQQ9 86-172 T142I) above, with I57T counted along it
Sequence of VAX1 (Homo sapiens, UniProt Q5SQQ9 86-172, K157R) (Q5SQQ9 86-172 K157R): as the sequence (Q5SQQ9 86-172 T142I) above, with I57T, K72R counted along it
Sequence of HOXA2 (Homo sapiens, UniProt O43364 129-215, R185T) (O43364 129-215 R185T): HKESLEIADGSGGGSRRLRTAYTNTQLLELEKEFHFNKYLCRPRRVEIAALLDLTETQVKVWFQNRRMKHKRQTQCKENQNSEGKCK
Sequence of ALX1 (Homo sapiens, UniProt Q15699 118-204, L144V) (Q15699 118-204 L144V): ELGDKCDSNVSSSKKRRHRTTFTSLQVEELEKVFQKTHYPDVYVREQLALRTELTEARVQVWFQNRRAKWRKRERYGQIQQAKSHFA
Sequence of MSX2 (Homo sapiens, UniProt P35548 130-214, R199I) (P35548 130-214 R199I): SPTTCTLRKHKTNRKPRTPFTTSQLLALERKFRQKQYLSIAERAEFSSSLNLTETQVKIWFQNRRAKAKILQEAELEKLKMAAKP
Sequence of ALX1 (Homo sapiens, UniProt Q15699 118-204) (Q15699 118-204): as the sequence (Q15699 118-204 L144V) above, with V27L counted along it
Sequence of MSX2 (Homo sapiens, UniProt P35548 130-214) (P35548 130-214): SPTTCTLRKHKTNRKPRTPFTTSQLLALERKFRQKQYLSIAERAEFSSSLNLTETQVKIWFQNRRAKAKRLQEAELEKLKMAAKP
Sequence of HOXA2 (Homo sapiens, UniProt O43364 129-215, Y150S) (O43364 129-215 Y150S): as the sequence (O43364 129-215 R185T) above, with Y22S, T57R counted along it
Sequence of HOXA2 (Homo sapiens, UniProt O43364 129-215) (O43364 129-215): as the sequence (O43364 129-215 R185T) above, with T57R counted along it
Sequence of MSX2 (Homo sapiens, UniProt P35548 130-214, F161Y) (P35548 130-214 F161Y): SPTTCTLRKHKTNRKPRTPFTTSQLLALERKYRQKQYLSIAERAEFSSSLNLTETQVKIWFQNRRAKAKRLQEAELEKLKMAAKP
Sequence of HOXA2 (Homo sapiens, UniProt O43364 129-215, R185K) (O43364 129-215 R185K): as the sequence (O43364 129-215 R185T) above, with T57K counted along it
Sequence of ALX1 (Homo sapiens, UniProt Q15699 118-204, L144R) (Q15699 118-204 L144R): as the sequence (Q15699 118-204 L144V) above, with V27R counted along it

For GCACCGCC, the binding signal in the assay with HOXB9 [1] is 8.24 upbm affinity estimate (log intensity, higher = more binding, comparable within an allelic series); with HOXB9 [2] it was 8.35 upbm affinity estimate (log intensity, higher = more binding, comparable within an allelic series); with HOXB9 [3], 8.25 upbm affinity estimate (log intensity, higher = more binding, comparable within an allelic series).
With CTTGGGCC, the binding signal was 8.42 upbm affinity estimate (log intensity, higher = more binding, comparable within an allelic series) with HOXB9 [1]; 8.37 upbm affinity estimate (log intensity, higher = more binding, comparable within an allelic series) with HOXB9 [2]; 6.94 upbm affinity estimate (log intensity, higher = more binding, comparable within an allelic series) in the assay with VAX1 [4]; 8.33 upbm affinity estimate (log intensity, higher = more binding, comparable within an allelic series) with HOXB9 [3]; 7.04 upbm affinity estimate (log intensity, higher = more binding, comparable within an allelic series) with VAX1 [5]; 6.93 upbm affinity estimate (log intensity, higher = more binding, comparable within an allelic series) with VAX1 [6].
On to CCTAGCCG, for which the binding signal with HOXB9 [1] was 8.53 upbm affinity estimate (log intensity, higher = more binding, comparable within an allelic series); with HOXB9 [2] it was 8.64 upbm affinity estimate (log intensity, higher = more binding, comparable within an allelic series); with ALX1 [7], 6.49 upbm affinity estimate (log intensity, higher = more binding, comparable within an allelic series); with ALX1 [8] it was 6.54 upbm affinity estimate (log intensity, higher = more binding, comparable within an allelic series); with HOXB9 [3], 8.65 upbm affinity estimate (log intensity, higher = more binding, comparable within an allelic series); in the assay with ALX1 [9], 6.41 upbm affinity estimate (log intensity, higher = more binding, comparable within an allelic series).
As for CCCGCGAG, the binding signal with HOXB9 [1] is 8.58 upbm affinity estimate (log intensity, higher = more binding, comparable within an allelic series); with HOXB9 [2], 8.45 upbm affinity estimate (log intensity, higher = more binding, comparable within an allelic series); with HOXB9 [3], 8.39 upbm affinity estimate (log intensity, higher = more binding, comparable within an allelic series).
Consider CCGGACGC, for which the binding signal with HOXB9 [1] is 8.6 upbm affinity estimate (log intensity, higher = more binding, comparable within an allelic series); with HOXB9 [2] it was 8.5 upbm affinity estimate (log intensity, higher = more binding, comparable within an allelic series); with VAX1 [4] it was 7.11 upbm affinity estimate (log intensity, higher = more binding, comparable within an allelic series); with HOXB9 [3], 8.59 upbm affinity estimate (log intensity, higher = more binding, comparable within an allelic series); with VAX1 [5], 7.2 upbm affinity estimate (log intensity, higher = more binding, comparable within an allelic series); in the assay with VAX1 [6], 7.16 upbm affinity estimate (log intensity, higher = more binding, comparable within an allelic series).
As to CGGGCAAC, the binding signal in the assay with HOXB9 [1] was 8.62 upbm affinity estimate (log intensity, higher = more binding, comparable within an allelic series); in the assay with HOXB9 [2], 8.62 upbm affinity estimate (log intensity, higher = more binding, comparable within an allelic series); with PITX2, 7.85 upbm affinity estimate (log intensity, higher = more binding, comparable within an allelic series); with HOXB9 [3], 8.68 upbm affinity estimate (log intensity, higher = more binding, comparable within an allelic series).
Regarding CCACGCCG, the binding signal was 8.48 upbm affinity estimate (log intensity, higher = more binding, comparable within an allelic series) with HOXB9 [1]; 8.38 upbm affinity estimate (log intensity, higher = more binding, comparable within an allelic series) in the assay with HOXB9 [2]; 8.41 upbm affinity estimate (log intensity, higher = more binding, comparable within an allelic series) with HOXB9 [3].
As for CCGATCGG, the binding signal was 8.51 upbm affinity estimate (log intensity, higher = more binding, comparable within an allelic series) with HOXB9 [1]; 8.53 upbm affinity estimate (log intensity, higher = more binding, comparable within an allelic series) with HOXB9 [2]; 8.57 upbm affinity estimate (log intensity, higher = more binding, comparable within an allelic series) with HOXB9 [3].
Consider CGCTACCG, for which the binding signal is 8.45 upbm affinity estimate (log intensity, higher = more binding, comparable within an allelic series) with HOXB9 [1]; 8.54 upbm affinity estimate (log intensity, higher = more binding, comparable within an allelic series) with HOXB9 [2]; 9.4 upbm affinity estimate (log intensity, higher = more binding, comparable within an allelic series) with NKX2-6; 8.56 upbm affinity estimate (log intensity, higher = more binding, comparable within an allelic series) with HOXB9 [3].
Consider CGCCGGAC, for which the binding signal was 8.48 upbm affinity estimate (log intensity, higher = more binding, comparable within an allelic series) with HOXB9 [1]; 7.23 upbm affinity estimate (log intensity, higher = more binding, comparable within an allelic series) in the assay with HOXA2 [10]; 8.46 upbm affinity estimate (log intensity, higher = more binding, comparable within an allelic series) in the assay with HOXB9 [2]; 10.4 upbm affinity estimate (log intensity, higher = more binding, comparable within an allelic series) in the assay with HOXA2 [11]; 8.52 upbm affinity estimate (log intensity, higher = more binding, comparable within an allelic series) with HOXB9 [3]; 10.4 upbm affinity estimate (log intensity, higher = more binding, comparable within an allelic series) with HOXA2 [12]. The binding signal with HOXA2 [13] is 7.32 upbm affinity estimate (log intensity, higher = more binding, comparable within an allelic series).
Consider CCCCTCGA, for which the binding signal with HOXB9 [1] was 8.73 upbm affinity estimate (log intensity, higher = more binding, comparable within an allelic series); with HOXB9 [2], 8.55 upbm affinity estimate (log intensity, higher = more binding, comparable within an allelic series); in the assay with HOXB9 [3], 8.57 upbm affinity estimate (log intensity, higher = more binding, comparable within an allelic series).
On to CCGTGAGG, for which the binding signal with HOXB9 [1] was 8.4 upbm affinity estimate (log intensity, higher = more binding, comparable within an allelic series); with HOXB9 [2], 8.23 upbm affinity estimate (log intensity, higher = more binding, comparable within an allelic series); with MSX2 [14] it was 9.41 upbm affinity estimate (log intensity, higher = more binding, comparable within an allelic series); with MSX2 [15], 9.11 upbm affinity estimate (log intensity, higher = more binding, comparable within an allelic series); in the assay with HOXB9 [3], 8.2 upbm affinity estimate (log intensity, higher = more binding, comparable within an allelic series); with MSX2 [16], 9.23 upbm affinity estimate (log intensity, higher = more binding, comparable within an allelic series).
In the case of GCCGCAGA, the binding signal was 8.65 upbm affinity estimate (log intensity, higher = more binding, comparable within an allelic series) with HOXB9 [1]; 8.62 upbm affinity estimate (log intensity, higher = more binding, comparable within an allelic series) in the assay with HOXB9 [2]; 8.62 upbm affinity estimate (log intensity, higher = more binding, comparable within an allelic series) with HOXB9 [3].
GCGGGTGA: the binding signal in the assay with HOXB9 [1] was 8.59 upbm affinity estimate (log intensity, higher = more binding, comparable within an allelic series); with HOXB9 [2], 8.45 upbm affinity estimate (log intensity, higher = more binding, comparable within an allelic series); with HOXB9 [3], 8.62 upbm affinity estimate (log intensity, higher = more binding, comparable within an allelic series).
